Data reported in PubChem BioAssay (NCI).
About 83,000 compounds went through this panel and 20% of them were active in at least one assay; those are over-represented in the sample as a whole.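 Step 1: grow cells in 96-well plates. Step 2: add test compound at a single concentration. Step 3: incubate 48 h. Step 4: record percent growth.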 A number with no mark means an inactive call. Calls of active or inactive are those of the source. The calls were made as follows: active = growth percent below 10; inactive = the rest.

The molecules below were run on A498 renal (assay: NCI-60 one-dose screen, 48 h (100 = growth as untreated, 0 = no growth, -100 = all killed)). Settings: 10 µM unless noted.
In the case of N#Cc1c(NC(=O)c2ccc([N+](=O)[O-])o2)[n+]([O-])c2cc(F)c(F)cc2[n+]1[O-], the growth was 151%.
CC(C)(C)OC(=O)N1C/C(=C\c2cccs2)C(=O)/C(=C/c2cccs2)C1 was tested, and the growth was 81.9%.
Work on CC(Cc1nnc(SCC(=O)Nc2ccc(I)cc2)n1N)c1ccccc1 (stereo not given) yielded a growth of 99.9%.
Work on COC(=O)CC/C(C)=N\Nc1ccc([N+](=O)[O-])cc1 yielded a growth of 77.3%.
COc1ccccc1OCC(=O)Nc1sc2c(c1C(N)=O)CCC2 showed a growth of 67.1%.
In the case of CC(=O)N1Cc2ccccc2C(C)Cc2cc(Cl)ccc21 (stereo not given), the growth was 75.7%.
For COc1ccc(/C(=N/O)c2cc(OC)c(OC)c(OC)c2)c(OC)c1N, the growth was -4.33% (active).
Work on CC(C)CCC[C@@H](C)[C@H]1CC[C@H]2[C@@H]3CC[C@H]4C/C(=N/O)CC[C@]4(C)[C@H]3CC[C@]12C yielded a growth of 98.5%.
Molecule C/C(=N\NC(=O)CC#N)c1cc2cc(Cl)ccc2o1 has a growth of 111%.
For CCC#CC[C@H]1C/C=C2/C(=O)C=C[C@@H]2C/C=C\CCCC(=O)O1, the growth was 46.5%.
Cc1cc(C(=O)O)c(N)c(C)n1 was tested, and the growth was 101%.
With CCCCCCOc1ccc(C2(Cl)c3ccccc3N(C)c3ccccc32)cc1 the growth was 86.6%.
CC(C)N(Cc1ccc(CN(C(=O)CCl)C(C)C)cc1)C(=O)CCl showed a growth of 88.2%.
Work on COc1cc(-n2nc(C(=O)Nc3ccc(C(=O)O)cc3)nc2-c2ccccc2)cc(OC)c1OC yielded a growth of 62.9%.
NC(=O)NNC(=O)c1ccccc1 gave a growth of 124%.
